From PubChem BioAssay
FBPA Giardia inh – inhibitors of Giardia lamblia fructose-1,6-bisphosphate aldolase; actives 0.71% (n = 290,000); Potency, µM (series often up to 59.6 µM), without a hit: top-dose activity, negative = inhibition, usual class: inhibitors; purified Giardia FBPA; note: potency is the fitted concentration of half-maximal effect; % is set by controls: 0 for no effect and ±100 for the full control effect; nearly all actives have a fitted effect of over 55% in size
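40 nM FBPA preincubated 10 min at RT with compound (up to 57.5 uM final), then substrate plus GAPDH/TPI/NAD/arsenate coupling and diaphorase/resazurin added. Fluorescence read after 20 min at RT, 525/598 nm.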
LmPK inhibitor – blocks Leishmania mexicana pyruvate kinase activity; Q27686; purified LmPK, Kinase-Glo ATP luminescence, 1 h; Potency, µM (titrated, usually from 57.5 µM), inactives show top-dose activity change, negative = inhibition, hits mostly inhibitors; actives 0.37% (n = 290,000); AID 1721; note: potency is the fitted concentration of half-maximal effect; % is set by controls: 0 for no effect and ±100 for the full control effect
Target sequence (Q27686 whole entry, looked up): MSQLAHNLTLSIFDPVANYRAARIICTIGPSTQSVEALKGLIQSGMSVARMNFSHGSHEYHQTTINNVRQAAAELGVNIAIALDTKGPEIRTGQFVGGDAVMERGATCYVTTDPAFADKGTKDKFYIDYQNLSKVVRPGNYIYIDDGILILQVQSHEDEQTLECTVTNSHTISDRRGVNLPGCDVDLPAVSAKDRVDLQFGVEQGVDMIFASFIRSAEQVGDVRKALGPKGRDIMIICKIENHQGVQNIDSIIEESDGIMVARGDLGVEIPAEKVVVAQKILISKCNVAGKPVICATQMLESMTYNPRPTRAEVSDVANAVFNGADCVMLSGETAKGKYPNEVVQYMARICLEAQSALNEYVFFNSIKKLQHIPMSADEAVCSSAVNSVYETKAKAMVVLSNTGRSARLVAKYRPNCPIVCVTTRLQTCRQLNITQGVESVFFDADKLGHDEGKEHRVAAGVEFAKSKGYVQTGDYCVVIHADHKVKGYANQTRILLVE
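Kinase-Glo luminescence read after 1 h RT reaction of 0.1 nM LmPK with 0.5 mM PEP and 0.1 mM ADP. Activity scaled between uninhibited and enzyme-free controls.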
Sm TGR inh – S. mansoni TGR enzyme inhibition; Q962Y6; purified TGR, DTNB reduction, TNB absorbance 405 nm; Potency, µM (series often up to 114 µM), without a hit: top-dose activity change, negative = inhibition, usual class: inhibitors; actives 3% (n = 360,000); AID 485364; note: potency is the fitted concentration of half-maximal effect; % is set by controls: 0 for no effect and ±100 for the full control effect; nearly all actives have a fitted effect of over 60% in size
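TGR 20 nM + NADPH 100 uM (dispensed conc.), cpd preinc 15 min RT; start with NADPH (500 uM addition) then DTNB (15 mM addition). Kinetic TNB absorbance, 405 nm filter. Four-parameter Hill fit across titration.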
Cycloheximide cs – affects cycloheximide protein synthesis inhibition readout, counter-screen; cell reporter, cycloheximide protein synthesis inhibition counterscreen; max response, %; actives 12% (n = 300,000); AID 2314; in the data active = max response mostly above about 13%, no sharp cut-off; inactive = mostly below about 14%; note: read at 38.3 µM for the half of the compounds with a filed dose; 0% is about no effect
Shiga inhibitor – Shiga toxin inhibition | Vero cells, Shiga toxin protein synthesis inhibition reporter | actives 9.2% (n = 290,000) | inhibition, % at 38.7 µM; in the data active = inhibition mostly above about 28%, no sharp cut-off; inactive = mostly below about 43%; note: 0% is about no effect
Tb PYK inh – T. brucei pyruvate kinase inhibition | Q57TT1 | TbPYK enzyme, Kinase-Glo Plus ATP luminescence, 45 min | Potency, µM (highest dose often 76.8 µM), inactives show at the highest dose activity, negative = inhibition, hits mostly inhibitors | actives 0.12% (n = 410,000) | AID 624173; note: potency is the fitted concentration of half-maximal effect; % is set by controls: 0 for no effect and ±100 for the full control effect; nearly all actives have a fitted effect of over 50% in size
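Assay buffer: 50 mM TEA pH 7.2, 100 mM KCl, 10 mM MgCl2, 0.05% BSA, 0.01% Tween-20. Pyruvate kinase from T. brucei plus substrate met compound, then ADP (130 uM final). Luminescence was read post 45 min RT.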
* marks the source's active call; other numbers are inactive results; ? = inconclusive; / = no result shown; + = active, no number; [ ] = dose if it differs, or a comment. The entries come from a sample that favours hits as a whole. Unless noted, calls come from the whole dose curve; as a rule, active = well fitted curve in the direction sought with a large enough effect; inconclusive = small, poorly fitted or top-dose-only effect, or another doubt; inactive = no such curve, though single readings can be large; an effect the other way counts as inactive or inconclusive.

SMILES	FBPA Giardia inh	LmPK inhibitor	Sm TGR inh	Cycloheximide cs	Shiga inhibitor	Tb PYK inh
CC(C)(C)OC(=O)N1CCC(c2c(C(=O)NCc3ccc4c(c3)OCO4)cnn2-c2ccc(F)cc2F)CC1	/	/	-1%	/	/	2%[15.4 µM]
CC(C)CCNC(=O)c1ccc2nc(CCc3ccccc3)oc2c1	/	/	1%	/	/	-2%
COc1ccc(CNC(=O)Cn2c(SCC(=O)Nc3ccc(C)c(C)c3)nc3ccccc32)cc1	/	/	-4%	/	/	-1%
S=C(NCc1ccco1)Nc1ccc(Cl)cc1	2%	-4%	?	15*	16	2%
C[C@@H]1C[C@@H]2[C@H]([C@H]3C=C(COC(=O)c4ccccc4)[C@@H](O)[C@]4(O)[C@@H](O)C(OC(=O)c5ccccc5)=C[C@@]14C3=O)C2(C)C	-7%	/	/	17	24*	/
Nc1nc(Cl)nc2c1ncn2[C@@H]1O[C@H](CO)[C@H](O)C1F (stereo partly drawn)	/	/	/	/	/	7%
COc1ccc(C=C2C(=O)c3ccccc3C2=O)cc1O	-14%	?	-28%	38*	115*	?
COc1cc2cc(NC(C)=O)cc(NCc3ccccc3)c2cc1OC	?	4%	35µM*	0	-1	-2%
CCOC(=O)c1cnc(Nc2ccccc2)nc1C(F)(F)F	-3%	5%	1%	36*	92*	0%
COc1ccc(NC(=S)NCCCCCC(=O)C[N+](=O)[O-])cc1	-10%	6%	20µM*	9	30	-26%
COc1ccc(NCc2cccn2-c2nnc(N3CCCCC3)s2)cc1OC	/	/	45µM*	/	/	-18%
COc1ccc(NC(=O)c2ccco2)cc1NC(=O)c1cccc(C)c1OC	/	/	-4%	/	/	0%
COc1ccc(/C=C2\SC(=S)N(C(C)C(=O)NC3C=CS(=O)(=O)C3)C2=O)cc1 (stereo not drawn)	-6%	3%	-6%	23*	31*	-20%
Clc1ccc(CCNc2ncnc3nc[nH]c23)cc1	-17%	-3%	9%	14	30	-1%
Cc1ccc(NC(=O)N2CCN(c3ncccc3C(F)(F)F)CC2)cc1	-5%	-1%	5%	15*	26	-7%
Cc1ccc(NC(=O)Cn2c(=O)n(CCC(=O)NCc3ccccc3Cl)c(=O)c3ccccc32)c(C)c1	/	/	-4%	/	/	5%
C#CCNC(=O)C1=C[C@@H](C(C)(C)C)C[C@@H](OCc2ccc(CO)cc2)O1	-9%	3%	35µM*	-3	-6	4%
CC1(C(=O)Nc2ccc3c(c2)OCO3)CC1(Cl)Cl (stereo not drawn)	7%	-11%	-19%	16*	29*	0%
CCOc1ccc(NC(=O)c2cc3ccccc3cc2O)cc1	-5%	6%	-8%	30*	60*	3%
CCOc1ccc(C(=O)NCC(c2cccs2)N(C)C)cc1 (stereo not drawn)	-4%	3%	0%	35*	28*	1%
CC(=O)c1cccc(NC(=O)COc2ccccc2)c1	0%	7%	-14%	18*	67	/
COc1c(Cl)c(=O)oc2ccc(Cl)cc12	/	/	/	/	/	8%
CCC(=O)Nc1ccc(-c2csc(NNC(C)=O)n2)cc1	-12%	0%	?	-1	2	-6%
Cc1ccc(C(=O)N/N=C/c2ccc3c(c2)OCO3)o1	-7%	?	-16%	63*	60*	-7%
COc1ccc(C(=O)NCC2(N3CCN(C)CC3)CCCCC2)cc1	/	/	4%	/	/	-6%
SMILES	FBPA Giardia inh	LmPK inhibitor	Sm TGR inh	Cycloheximide cs	Shiga inhibitor	Tb PYK inh
COc1cc(C2Nc3ccc4ncccc4c3C3=C2C(=O)CCC3)cc(OC)c1OC (stereo not drawn)	-7%	-4%	0%	2	14	-3%
Cc1cccc(S(=O)(=O)c2c(N)n(Cc3ccco3)c3nc4ccccc4nc23)c1	-2%	-3%	18µM*	-7	-10	-10%
CCOc1ccc(NC(=O)C(c2ccccn2)N(C(=O)CCl)c2ccc(OCC)cc2)cc1 (stereo not drawn)	?	-5%	45µM*	49*	+	-17%
COc1ccc2[nH]c3c(c2c1)CCNC3=O	0%	/	/	/	/	2%
CCn1c(SCC(=O)Nc2cccc(Cl)c2)nnc1-c1nonc1NC(C)=O	/	/	0%	/	/	5%
O=C(Nc1ccc(-c2ccc(N3CCCCC3)nn2)cc1)c1ccco1	/	/	-2%	/	/	7%
COc1ccc(C(=O)O/N=C(\N)c2ccccn2)c(OC)c1	0%	?	4%	29*	34	-11%
COc1ccc(NC(=O)CCN2C(=O)c3ccccc3C2=O)cc1	-1%	3%	-14%	-2	/	2%
COc1cccc(-c2cc(N(C)Cc3ccco3)ncn2)c1	-13%	/	/	/	/	/
O=C(CSc1nnc(-c2ccncc2)n1-c1ccc(Cl)cc1)NCc1cccs1	8%	-5%	0%	-1	-14	-1%
O=C(NCc1ccco1)c1cc(=O)c2ccccc2o1	-2%	6%	-5%	-2	15	4%
COc1ccc(-c2nc(NC(=O)c3nc4nccc(C)n4n3)sc2C)cc1	-9%	1%	3%	10	-10	1%
CC(C)(C)c1csc(NC(=O)C2COc3ccccc3O2)n1 (stereo not drawn)	/	-3%	2%	42*	87*	-3%
COc1cccc(CNC(=O)C2CCCN(C(=O)c3ccc(Cl)cc3)C2)c1 (stereo not drawn)	/	/	1%	/	/	-1%
COc1ccccc1NC(=O)Nc1cccnc1	4%	-21%	0%	12	30	-23%
Cc1ccc(NC(=O)Nc2ncnc3nc[nH]c23)cc1	0%	-8%	8%	22*	41*	-10%
C[C@H](Cc1nc2c(cnn2-c2ccccc2Cl)c(=O)[nH]1)C(F)(F)F	0%	/	/	-5	-5	/
Cc1ccc(/C=C/C(=O)Nc2ccc(S(N)(=O)=O)cc2)o1	-18%	-16%	7.9µM*	6	-8	?
COCc1c(C(=O)Nc2nc(C)cs2)oc2ccccc12	-8%	6%	0%	25*	44*	1%
Cc1cccc(Nc2nc(-c3cccs3)cs2)n1	-1%	-21%	-3%	46*	68*	-6%
